The source of these data is PubChem BioAssay (NCI).

Test systems include HCT-15 colon; HT29 colon; SNB-75 CNS; SNB-19 CNS; U251 CNS; PC-3 prostate; SK-MEL-5 melanoma; UACC-62 melanoma; LOX IMVI melanoma; SK-MEL-28 melanoma; SK-MEL-2 melanoma; SN12C renal; UO-31 renal; TK-10 renal; ACHN renal; CAKI-1 renal; A498 renal; CCRF-CEM leukemia; MOLT-4 leukemia.
Common to all, as to assay: NCI-60 one-dose screen, 48 h (100 = growth as untreated, 0 = no growth, -100 = all killed)
Holding throughout (settings): 10 µM

Compounds without any hit were thinned out: in the full panel of roughly 83,000, 20% have a hit.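 Results are percent growth after 48 hours of single-concentration exposure. 100 means growth as in untreated cells, lower positive values show inhibition; negative values down to -100 show cell death.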 Values without a mark were called inactive. Calls of active or inactive are those of the source. Rule for the calls: active = growth percent below 10; inactive = the rest.

With `O/N=C1\CCC2CCCCC2C1` (configuration not stated), the growth was 99.6% with HCT-15 colon; 99.2% in the assay on HT29 colon; 71% in the assay on SNB-75 CNS; 98.5% in the assay with SNB-19 CNS; 107% in the assay on U251 CNS; 97.1% in the assay on PC-3 prostate. Moreover, the growth was 102% in the assay with SK-MEL-5 melanoma; 106% in the assay with UACC-62 melanoma; 98.2% in the assay on LOX IMVI melanoma; 108% in the assay with SK-MEL-28 melanoma; 101% in the assay with SK-MEL-2 melanoma; 113% with SN12C renal. Moreover, the growth with UO-31 renal is 95.5%; in the assay on TK-10 renal, 101%; in the assay with ACHN renal it was 97.3%; with CAKI-1 renal, 96.2%; in the assay with A498 renal, 103%; with CCRF-CEM leukemia it was 103%. Moreover, the growth in the assay with MOLT-4 leukemia is 98.6%.
With `COc1cc(CSc2nc3ccc(Cl)cc3c(=O)n2Cc2ccccc2)cc(OC)c1OC`, the growth in the assay with HCT-15 colon is 24.9%; in the assay on HT29 colon, 11.7%; in the assay on SNB-75 CNS, -34.5% (active); in the assay with SNB-19 CNS it was 61.1%; in the assay on U251 CNS, 32.8%; in the assay with PC-3 prostate it was 55.1%. Moreover, the growth was 25.7% with SK-MEL-5 melanoma; 16.2% with UACC-62 melanoma; 39.3% with LOX IMVI melanoma; 43.7% with SK-MEL-28 melanoma; 21.4% in the assay on SK-MEL-2 melanoma; 38.6% in the assay on SN12C renal. Besides, the growth with UO-31 renal is 27.1%; in the assay with TK-10 renal, 73.6%; in the assay on ACHN renal it was 40.3%; in the assay on CAKI-1 renal, 26.7%; with A498 renal it was 24%; in the assay on CCRF-CEM leukemia, 28.5%. Moreover, the growth with MOLT-4 leukemia was 29.4%.
Turning to `Cc1cccc2c1O/C(=C\c1ncc([N+](=O)[O-])n1C)C2=O`, the growth is 5.68% (active) in the assay with HCT-15 colon; -21% (active) in the assay on HT29 colon; 8.32% (active) in the assay with SNB-75 CNS; -5.53% (active) in the assay on SNB-19 CNS; -17.5% (active) with U251 CNS; -22.4% (active) with PC-3 prostate. For the same compound, the growth is -92.2% (active) with SK-MEL-5 melanoma; -66.3% (active) in the assay on UACC-62 melanoma; -39.6% (active) in the assay with LOX IMVI melanoma; -17.8% (active) in the assay on SK-MEL-28 melanoma; -45.3% (active) with SK-MEL-2 melanoma; -48.5% (active) with SN12C renal. Besides, the growth in the assay with UO-31 renal was -38.9% (active); in the assay with TK-10 renal it was -34.3% (active); in the assay with ACHN renal it was 4.76% (active); with CAKI-1 renal, -29.7% (active); with A498 renal it was -72.7% (active); in the assay with CCRF-CEM leukemia, 5.23% (active). Also, the growth with MOLT-4 leukemia was -0.52% (active).
Take `COc1cc(C(c2c[nH]c3ccccc23)N2CCCC2)ccc1OCc1ccccc1` (configuration not stated): the growth is 77.1% in the assay with HCT-15 colon; 78.5% with HT29 colon; 41.3% in the assay with SNB-75 CNS; 87.5% in the assay on SNB-19 CNS; 86% with U251 CNS; 55.1% in the assay with PC-3 prostate. The growth was 75.6% in the assay on SK-MEL-5 melanoma; 60.9% in the assay with UACC-62 melanoma; 68.9% with LOX IMVI melanoma; 98% in the assay with SK-MEL-28 melanoma; 81.6% in the assay on SK-MEL-2 melanoma; 74.9% in the assay on SN12C renal. Further, the growth with UO-31 renal is 24.7%; in the assay with TK-10 renal it was 76.6%; with ACHN renal, 73.2%; with CAKI-1 renal it was 53.3%; in the assay with A498 renal it was 71.6%; in the assay with CCRF-CEM leukemia, 16.2%. Also, the growth with MOLT-4 leukemia is 26.1%.
`COc1ccc(C2C=C(c3ccc(Cl)cc3)N=C3SC=CN32)c(Br)c1` (configuration not stated): the growth in the assay with HCT-15 colon was 74%; with HT29 colon, 65.2%; in the assay on SNB-75 CNS, 63.6%; with SNB-19 CNS, 66.9%; in the assay on U251 CNS, 70.2%; in the assay on PC-3 prostate it was 45.2%. Also, the growth in the assay with SK-MEL-5 melanoma was 88.6%; in the assay on UACC-62 melanoma, 75.2%; with LOX IMVI melanoma, 71.2%; in the assay with SK-MEL-28 melanoma, 63.5%; in the assay with SK-MEL-2 melanoma, 85.3%; with SN12C renal it was 67.6%. For the same compound, the growth with UO-31 renal is 84.3%; in the assay on TK-10 renal, 83.5%; in the assay with ACHN renal, 67.7%; with CAKI-1 renal it was 54.1%; in the assay with A498 renal it was 89.7%; in the assay with CCRF-CEM leukemia it was 71.7%. Further, in the assay on MOLT-4 leukemia, the growth was 53.1%.
As for `O=C/C=C/c1ccc([N+](=O)[O-])cc1Cl`, the growth with HCT-15 colon is 98%; with HT29 colon, 97.4%; in the assay on SNB-75 CNS it was 101%; with SNB-19 CNS it was 105%; in the assay with U251 CNS, 100%; in the assay with PC-3 prostate it was 86.6%. The growth in the assay with SK-MEL-5 melanoma was 100%; in the assay with UACC-62 melanoma, 96.5%; with LOX IMVI melanoma, 47.8%; in the assay with SK-MEL-28 melanoma it was 102%; with SK-MEL-2 melanoma, 94.2%; in the assay with SN12C renal, 97.5%. Moreover, the growth in the assay on UO-31 renal was 74.5%; in the assay on TK-10 renal it was 139%; with ACHN renal it was 115%; in the assay on CAKI-1 renal it was 107%; in the assay on A498 renal, 117%; in the assay on CCRF-CEM leukemia, 42.6%. For the same compound, in the assay on MOLT-4 leukemia, the growth was 86.6%.
In the case of `COc1ccc(-c2nsc3c2NC(=O)CC3c2cccc(Cl)c2)cc1` (configuration not stated), the growth in the assay on HCT-15 colon was 27.7%; in the assay on HT29 colon, 2.95% (active); with SNB-75 CNS it was -0.284% (active); with SNB-19 CNS it was 54.3%; in the assay on U251 CNS, 35%; with PC-3 prostate it was 15.7%. The growth is 23% with SK-MEL-5 melanoma; 41.6% with UACC-62 melanoma; 43.7% in the assay with LOX IMVI melanoma; 49.8% in the assay with SK-MEL-28 melanoma; -14.4% (active) in the assay on SK-MEL-2 melanoma; 47.8% in the assay with SN12C renal. Besides, the growth in the assay on UO-31 renal was 36.8%; in the assay with TK-10 renal it was 34.9%; in the assay with ACHN renal it was 49.9%; with CAKI-1 renal, 18.4%; in the assay with A498 renal it was 17.8%; with CCRF-CEM leukemia, 13.8%. The growth in the assay with MOLT-4 leukemia was 18.2%.
Regarding `CCn1nc(-c2ccc(C(=O)OC)cc2)nc2c(=O)n(C)c(=O)nc1-2`, the growth is 64.1% with HCT-15 colon; 70.7% with HT29 colon; -44% (active) with SNB-75 CNS; 56.8% in the assay with SNB-19 CNS; 41.5% with U251 CNS; 57.3% in the assay with PC-3 prostate. The growth with SK-MEL-5 melanoma is 87%; in the assay on UACC-62 melanoma, 50.5%; with LOX IMVI melanoma it was 55.5%; in the assay with SK-MEL-28 melanoma it was 77.7%; in the assay with SK-MEL-2 melanoma, 96.6%; in the assay on SN12C renal it was 76.6%. In addition, the growth is 49.9% in the assay with UO-31 renal; 85.7% in the assay on TK-10 renal; -53.4% (active) in the assay on ACHN renal; 63.7% in the assay on CAKI-1 renal; 108% in the assay with A498 renal; 83.9% with CCRF-CEM leukemia. For the same compound, the growth with MOLT-4 leukemia is 101%.
